PubChem BioAssay AID540335 (Broad Institute, 2011)
Among all 1,300 compounds or so, about 270 (21%) were called active. The list is a sample of the results. Results with a measured potency or affinity are listed apart. Unmarked numbers belong to inactive results.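 How the source made its calls: active means dose-dependent rise or fall in viability, either side of zero, with half-maximal concentration at or below a set limit; inconclusive means flat curve at 30 to 70% viability loss, or poor fit; inactive means flat within 30% either way, or potency beyond limit.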

assay: A375 melanoma cell viability reduction, dose response, counter-screen for MITF modulator project, cherry-pick samples, set 2 (AID 540335); details: CellTiter-Glo ATP luminescence, 24 h; series mostly up to 35 µM; activity change, negative = decreased viability: at the top concentration;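 further: A375 human melanoma cells which do not depend on MITF; 0% = median of neutral control wells and 100% = double that signal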

Row | Compound | activity change, negative = decreased viability [%]
1 | CCOC(=O)CSC1=NC(=O)/C(=C/c2ccc(OC)cc2)S1 | -20.9
2 | N/C(=N\OC(=O)c1ccc(Cl)cc1Cl)c1ccncc1 | 5.82
3 | COCc1cc(C)nc2sc(C(=O)Nc3ccc(OC)cc3)c(N)c12 | -2.81
4 | CN1CCN(CCCOc2ccc(-c3ccccc3)cc2)CC1 | -0.67
5 | O=C1c2ccccc2C(=O)N1CCOc1ccccc1 | -1.42
6 | CN=c1scc(-c2ccccc2F)n1/N=C/c1ccc[nH]1 | -31.4
7 | Cc1ccc(NC(=O)CCC(=O)N/N=C/c2ccc([N+](=O)[O-])o2)cc1C | -3.7
8 | CC1CC(C)C[N+](=C2C=C(N3CCCC3)CC(C)(C)C2)C1 (stereo not drawn) | -15.3
9 | O=C(Cn1cc(/C=C\[N+](=O)[O-])c2ccccc21)Nc1ccccc1 | -0.096
10 | Cc1ccc(NC(=O)c2ccc([N+](=O)[O-])o2)cc1S(=O)(=O)N1CCOCC1 | 13.3
11 | COc1ccc2oc(C(=O)Nc3ccc(S(=O)(=O)N(C)C4CCN(C)CC4)cc3)c(C)c2c1 | -26.3
12 | CC(Oc1ccccc1)C(=O)Nc1nc(-c2ccccn2)cs1 (stereo not drawn) | -9.16
13 | C/C(=N\NC(=O)C(C)Oc1ccc([N+](=O)[O-])cc1)c1ccccn1 (stereo not drawn) | -25.9
14 | CC(C)C(=O)N1CCN(c2ccc(NC(=O)c3ccc([N+](=O)[O-])o3)cc2)CC1 | 17.6
15 | CC(C)(C)NC(=O)CCN(/N=C/c1ccc([N+](=O)[O-])o1)C1=NS(=O)(=O)c2ccccc21 | -15.5
16 | Cc1c(N=C2C=CC(=O)c3ccccc32)c(=O)n(-c2ccccc2)n1C | -31
17 | COc1cc(/C=N/NC(N)=O)c(Br)cc1OCC(=O)Nc1ccccc1C | -37.4
18 | COc1ccc(S(=O)NC2CCCCC2)c(OC)c1C (stereo not drawn) | -1.99
19 | COc1cc(CN2CCC(Cc3ccccc3)CC2)cc(OC)c1OC | -6.84
20 | O=C(c1nnsc1S(=O)(=O)c1ccc(Cl)cc1)N1CCOCC1 | -5.83
21 | Cc1cc(C)c[n+](C2=C([O-])c3ccccc3C(=O)/C2=N\S(=O)(=O)c2cccs2)c1 | -36.8
22 | O=C(CCl)Nc1cccc(Oc2ccccc2)c1 | -29.8
23 | CC(=O)N1CCc2c(sc(NC(=O)c3ccc([N+](=O)[O-])o3)c2C#N)C1 | 9.03
24 | O=C(CC(=O)c1ccccc1)Nc1ccccn1 | 3.43
25 | CN(c1cccc(NC(=O)COc2ccc(Cl)cc2Cl)c1)S(C)(=O)=O | -2.24
26 | O=C1Nc2ccc(Br)cc2/C1=C/C(=O)c1ccc2c(c1)OCO2 | 20.9
27 | COc1ccc(/C=N/Nc2cc(C)nc(-n3nc(C)cc3C)n2)c(OC)c1 | -25.2

Row | Compound | activity change, negative = decreased viability [%]
28 | Cc1ccc(S(=O)(=O)/N=C2\C(=O)c3ccccc3C([O-])=C2n2cc[n+](CCC(C)C)c2)cc1 | -33.9
29 | CCC(=O)N1CCN(c2ccc(NC(=O)c3ccc([N+](=O)[O-])o3)cc2)CC1 | 8.91
30 | CCN(CC)CCNC(=O)c1c(C)n(-c2ccccc2)c2cc(Br)c(OC)cc12 | -49.1
31 | O=C(Cn1ncc(Cl)c(Cl)c1=O)N1CCN(Cc2ccccc2)CC1 | 62.3
32 | O=C(Cn1ncc(Cl)c(Cl)c1=O)c1ccc(Cl)cc1 | 84.6
33 | O=C(COC(=O)CCN1C(=O)/C(=C\C=C\c2ccccc2)SC1=S)Nc1cc(F)ccc1F | 0.586
34 | CC(C)(C)c1ccc(C(=O)Nc2sc3c(c2C(=O)O)CCC3)cc1 | -11.3
35 | CCN1/C(=C/c2cc[n+](C)cc2)C=Cc2cc(C)ccc21 | -23.4
36 | O=C(Nc1ccc(F)cc1F)c1cc2ccccc2oc1=O | -5.16
37 | CC1CCC/C=C/C(=O)c2c(O)cc(O)cc2CC(=O)O1 (stereo not drawn) | 10.8
38 | COc1ccc(C(=O)/C=C/C(=O)N(CC(=O)NC2CCCCC2)Cc2ccccc2OC)c(O)c1 | -5.15
39 | O=C1CCC2S/C(=C/Nc3ccc(C(F)(F)F)cc3)C(=O)N12 (stereo not drawn) | 15.7
40 | CCCC(=O)N1CCN(c2ccc(NC(=O)c3ccc([N+](=O)[O-])o3)cc2Cl)CC1 | 27.2
41 | COc1ccc(NC(=O)CCC(=O)N/N=C/c2ccc([N+](=O)[O-])s2)cc1 | -23.2
42 | CCCCNC(=O)Nc1ccc(C2SCCS2)cc1 | -14.6
43 | O=C(Nc1ccccn1)c1ccc(Br)s1 | -8.96
44 | N=c1n(CC(=O)c2ccc(Br)cc2)c2ccccc2n1Cc1ccccc1 | -96.7
45 | O=C(N/N=C/c1ccc([N+](=O)[O-])s1)c1cccc(Br)c1 | -11.5
46 | Cc1ccc(NCC(=O)N/N=C\c2ccc([N+](=O)[O-])o2)cc1 | -7.59
47 | Cc1c(C(=O)Nc2ccc(S(=O)(=O)N(C)C3CCN(C)CC3)cc2)oc2c(Cl)cccc12 | -68.5
48 | COc1cc(SC)ccc1C(=O)Nc1ccc(Br)cn1 | -6.11
49 | COc1cc(SC)ccc1C(=O)Nc1ncc(C)s1 | -13.6
50 | O=C(CNC(=O)c1ccccc1)N/N=C/c1ccc([N+](=O)[O-])s1 | -17.8
51 | O=C(Nc1cccc(S(=O)(=O)N2CCCCC2)c1)c1ccc([N+](=O)[O-])o1 | -10.1
52 | Cc1nc2ccccn2c1C(=O)N/N=C/c1ccc([N+](=O)[O-])o1 | -19.2
53 | Cc1nc(SCC(=O)Nc2ccc(CN3CCCC3)cc2)c2c(C)c(C)sc2n1 | -4.46
